Test results: PubChem BioAssay AID1851 (National Center for Advancing Translational Sciences (NCATS), 2009)
Hit rate of the full screen: of about 16,000 compounds, about 5,100 (32%) were called active. Another 25% or so got no clear call; they are omitted. The list shows a part of the results. Unmarked numbers belong to inactive results. The call rests on the fitted dose curve; in most records, active means well fitted curve in the direction sought with a large enough effect; inconclusive means small, poorly fitted or top-dose-only effect, or effect the other way; inactive means no such curve, though single readings can be large or run the other way. Peptide text beside a SMILES is read from it.
On the % scale 0 is the no-effect control and ±100 the full control effect.

What follows are molecules tested against Cytochrome P450 3A4 (Homo sapiens) (UniProt P08684) (assay: Cytochrome panel assay with activity outcomes). Conditions: recombinant CYP, pro-luciferin dealkylation, luminescence, p450-cyp3a4; series mostly up to 57.1 µM; activity, negative = inhibition: at the top concentration.
Chain of Cytochrome P450 3A4 (Homo sapiens) (P08684 whole entry, looked up): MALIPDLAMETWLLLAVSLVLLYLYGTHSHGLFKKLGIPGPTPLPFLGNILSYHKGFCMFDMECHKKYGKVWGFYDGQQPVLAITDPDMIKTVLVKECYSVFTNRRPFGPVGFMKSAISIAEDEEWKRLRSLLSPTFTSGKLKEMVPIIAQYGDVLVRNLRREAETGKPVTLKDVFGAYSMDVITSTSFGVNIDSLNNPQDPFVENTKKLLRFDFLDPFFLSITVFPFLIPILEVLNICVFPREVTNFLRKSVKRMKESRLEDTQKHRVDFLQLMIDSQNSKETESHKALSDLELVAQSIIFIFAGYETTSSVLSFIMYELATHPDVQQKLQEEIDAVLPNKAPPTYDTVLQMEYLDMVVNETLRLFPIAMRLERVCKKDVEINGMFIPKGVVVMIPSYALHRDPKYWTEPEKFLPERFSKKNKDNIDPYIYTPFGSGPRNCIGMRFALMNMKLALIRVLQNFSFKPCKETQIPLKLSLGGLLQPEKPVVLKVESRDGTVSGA
`CCN(CC)c1nc(Nc2ccccc2)nc(Oc2ccc(C(=O)OC)cc2)n1` was tested, and the “activity, negative = inhibition” value was 15.7%. With `CCOC(=O)C1=C(c2ccccc2)N=c2s/c(=C\c3ccc(O)cc3)c(=O)n2C1c1cccs1` (centres undefined) the AC50 was 3.55 µM (active). For `COC(=O)C/C=C\[C@@H](C)[C@@H](/C=N\OC[C@@H](O)[C@H]1O[C@H]2OC(C)(C)O[C@H]2[C@@H]1O)NS(=O)(=O)c1ccc(C)cc1`, the AC50 was 3.98 µM (active). In the case of `O=C(O)[C@@H]1C[C@@H](C(=O)O)N1`, the “activity, negative = inhibition” value is reported as -3.82%. With `O=C(c1ccc(N2CCCCC2)c([N+](=O)[O-])c1)N(Cc1ccccc1)c1ccccn1` the AC50 was 3.55 µM (active). In the case of `O=C(CSc1ccc(Cl)cc1)Nc1ccc(N2CCN(C(=O)c3ccc(Cl)cc3)CC2)cc1`, the AC50 is reported as 0.891 µM (active). In the case of `O=C(CSc1ccccc1C(=O)O)NCc1ccco1`, the “activity, negative = inhibition” value is reported as -4.45%. For `NC(=O)OCC(COC(N)=O)c1ccccc1`, the “activity, negative = inhibition” value was -10.4%. `Cc1noc(N)c1C(=O)Nc1ccc(F)cc1` gave an activity, negative = inhibition of 11.9% [at 2.29 µM]. In the case of `NC(N)=NC[C@@H]1CCCCCCN1`, the activity, negative = inhibition is reported as -2.73% [at 11.4 µM]. With `CN(C)CCOC(=O)C1(c2ccccc2)CCOCC1` the “activity, negative = inhibition” value was 3.36%. In the case of `Cc1ccc(Oc2nn[nH]n2)cc1`, the “activity, negative = inhibition” value is reported as 0.361%. With `CCN1CCN(CCCNC(=O)C(NC(=O)C2CCC(C)CC2)C(C)C)CC1` (centres undefined) the “activity, negative = inhibition” value was -9.25%. `Cc1ccc(C(=O)C(OC(=O)CN2C(=O)c3ccccc3C2=O)c2ccccc2)cc1` (centres undefined) was tested, and the AC50 was 7.94 µM (active). With `CCN(C(=O)CSc1nc2cc(C(=O)OC)ccc2c(=O)n1Cc1ccco1)c1cccc(C)c1` the “activity, negative = inhibition” value was 16.4%. For `O=C(N/N=C/c1ccc2c(c1)OCO2)/C(=C/c1ccc2c(c1)OCO2)NC(=O)c1ccccc1`, the AC50 was 1.12 µM (active). In the case of `CN1CCN(c2ncc3nc(-c4cccc(C#N)c4)c(=O)n(Cc4ccc(F)cc4)c3n2)CC1`, the AC50 is reported as 20 µM (active). `Cc1ccc(-n2[nH]c(C)c(C=Nc3ccc4[nH]c(=O)[nH]c4c3)c2=O)cc1C` was tested, and the AC50 was 14.1 µM (active). In the case of `COc1cc2c(cc1OC)C(C(=O)N1CCN(c3ccccn3)CC1)C(c1cccs1)N(C)C2=O` (centres undefined), the AC50 is reported as 4.47 µM (active). `COC(=O)C(CC(C)C)NC(=O)C(N)Cc1ccccc1` (stereo not drawn) (H-Phe-Leu-OMe; configuration not given here) was tested, and the AC50 was 14.1 µM (active). `c1ccc(CNc2ncncc2-c2ccc3c(c2)OCO3)cc1` was tested, and the AC50 was 0.501 µM (active). `CSC(N)=NCCC[C@@H](N)C(=O)O` was tested, and the “activity, negative = inhibition” value was -22.9%. For `Cc1ccccc1OCCNC(=S)Nc1ccccc1`, the AC50 was 12.6 µM (active). `COc1ccc(NC(=O)c2ncn[nH]2)cc1` was tested, and the “activity, negative = inhibition” value was -23.5%. `COC(=O)CSc1ccc2nnc(-c3ccc(F)cc3)n2n1` was tested, and the “activity, negative = inhibition” value was 2.79%. With `CCO/C(C)=N/n1c2nc3ccccc3nc2c2c(=O)n(CC(C)C)c(C)nc21` the AC50 was 28.2 µM (active). For `Nc1c(N=Nc2cccc(Cl)c2)c(=O)[nH]n1-c1ccccc1`, the “activity, negative = inhibition” value was -21.9% [at 2.29 µM]. For `COc1ccc(C[C@@H]2C(=O)N[C@H](C)C(=O)N(C)[C@@H]3Cc4ccc(cc4)Oc4cc(ccc4O)C[C@H](C(=O)N[C@@H](C)C(=O)N[C@H](C)C(=O)N2C)N(C)C3=O)cc1`, the AC50 was 3.98 µM (active). For `O=C(CSCc1ccccc1)Nc1cccc(C(=O)Nc2ccccc2C(=O)O)c1`, the AC50 was 14.1 µM (active). `COc1cc2c3c(c1OC)C1(C=CC(=O)C=C1)CC3N(C(=O)c1ccccc1)CC2` (centres undefined) was tested, and the “activity, negative = inhibition” value was 1.64%. With `CC1(C)S[C@@H]2[C@H](NC(=O)[C@@H](N)c3ccccc3)C(=O)N2[C@H]1C(=O)O[C@H]1OC(=O)c2ccccc21` the AC50 was 1.58 µM (active). In the case of `Cc1cccc(NCCNc2cccc(C)c2)c1`, the AC50 is reported as 25.1 µM (active). For `CS(=O)(=O)Nc1cccc(-c2nc(Nc3ccncc3)c3ccccc3n2)c1`, the AC50 was 3.98 µM (active). In the case of `COCCNc1ncnc2ccc(-c3cccc(OC)c3)cc12`, the AC50 is reported as 12.6 µM (active). Molecule `CC(C)[C@]1(Cl)CC[C@@H]2[C@]3(C)CCC[C@@](C)(C(=O)O)[C@H]3C[C@H](Cl)[C@@]2(Cl)[C@H]1Cl` has an activity, negative = inhibition of -26.1% [at 11.4 µM]. `O=C(c1cccc(F)c1)N1CCC2(CCCN(Cc3cc(C(F)(F)F)cc(C(F)(F)F)c3)C2)CC1` was tested, and the AC50 was 10 µM (active). With `N=C1CCC[C@@H]1C(=S)SCCC(N)=O` the activity, negative = inhibition was -30.7% [at 11.4 µM]. For `Cc1ccc(C)c(C(=O)CN2C(=O)c3ccccc3S2(=O)=O)c1`, the AC50 was 7.94 µM (active). In the case of `CCC/C=C(\CCC)C(NP(=O)(c1ccccc1)c1ccccc1)c1ccc(-c2ccccc2)cc1` (centres undefined), the AC50 is reported as 3.98 µM (active). In the case of `CCS(=O)(=O)N1CCC(C(=O)NCCCN2CCN(c3ccccc3F)CC2)CC1`, the “activity, negative = inhibition” value is reported as -9.39%. `O=C(O)C[C@H](NC(=O)CP(=O)(O)O)C(=O)O.[NH-][C@@H]1CCCC[C@@H]1[NH-].[Pt]` showed an activity, negative = inhibition of -3.72% [at 11.4 µM]. `COCC(=O)N1CCC2(CC1)CCN(C(=O)Nc1ccc(OC)cc1)CC2` was tested, and the “activity, negative = inhibition” value was -9.58%. In the case of `O=C(NCCCN1CCCCCC1)[C@@H](c1ccccc1)C1CCCCC1`, the AC50 is reported as 3.98 µM (active). For `Cc1cc(C2C(C#N)=C(N)OC3=C2C(=O)CC(C)(C)C3)c(C)s1` (centres undefined), the AC50 was 3.55 µM (active). For `Cn1c(=S)c2[nH]c(SCCN3C(=O)c4ccccc4C3=O)nc2n(C)c1=O`, the activity, negative = inhibition was -20.9% [at 11.4 µM]. `C[C@@H](c1ccccc1)N1C(=O)[C@@H]2[C@H]3C(=CC[C@H]2C1=O)C(=O)[C@H]1O[C@H]1[C@H]3O` gave an activity, negative = inhibition of -19.9% [at 11.4 µM]. In the case of `CCOc1cccc(NC(=O)CSc2nc(C)c3c(c2C#N)CCCC3)c1`, the activity, negative = inhibition is reported as -6.34% [at 11.4 µM]. In the case of `O=C(CCCn1cnc([N+](=O)[O-])n1)Nc1ccc(Cl)c(Cl)c1`, the AC50 is reported as 14.1 µM (active). Work on `CCCc1nnc(SCC(=O)N2C(C)CCCC2C)n1CCCOC` (centres undefined) yielded an activity, negative = inhibition of 8.82% [at 2.29 µM]. With `CCS(=O)(=O)N1CCC(C(=O)NCc2ccco2)CC1` the “activity, negative = inhibition” value was 3.51%. For `Cc1ccc(NC(=O)CN2C(=O)N/C(=C/c3ccc(C)o3)C2=O)cc1`, the activity, negative = inhibition was 7.39% [at 2.29 µM]. In the case of `CN(C)c1ccc(-c2nc(N(C)C)c3ccccc3n2)cc1`, the AC50 is reported as 12.6 µM (active). `CNCCc1ccccn1` showed an activity, negative = inhibition of -3.54% [at 25.6 µM]. In the case of `CCCCNC(=O)C(=O)c1ccccc1NC(C)=O`, the “activity, negative = inhibition” value is reported as -7.34%. In the case of `Cc1nc(SCC(=O)Nc2ccc(N3CCOCC3)cc2)nc(C)c1C`, the AC50 is reported as 14.1 µM (active). `CCOC(=O)N/N=C/c1ccc(F)cc1` was tested, and the “activity, negative = inhibition” value was 2.36%. For `O=C(O)CCCCCn1c(SCC(=O)N2CCCC2)nc2ccsc2c1=O`, the “activity, negative = inhibition” value was -2.61%. For `COc1ccc2sc3ccccc3c(=O)c2c1OC`, the AC50 was 17.8 µM (active). In the case of `Cc1ccc(C(=O)NC(=S)Nc2cccc3nsnc23)cc1`, the AC50 is reported as “inactive”.
